Experimental data published in PubChem BioAssay AID1159580 (chemical genetic matrix, 2015).
Several values for one entry are separate records, joined by “and”; a condition that tells them apart may be missing. Equal entries are not always repeated. Among all 5,500 compounds or so, about 2,000 (36%) were called active. About 18% were inconclusive and are not listed. Rule as the data show it: active = normalized growth mostly below about 0.91 (no sharp cut-off); inconclusive = no clear call, values can overlap the other calls; inactive = mostly above about 0.92. This is one part of the list.

Assay: chemical genetic growth profiling, strain panel (AID 1159580);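 also: tested at 20 µM; growth read once vehicle control cultures reached saturation at 30 °C; 1 = growth at the plate median or of vehicle wells; lower values mean less growth of the strain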
Conditions: S. cerevisiae deletion strains, growth OD

Measured: normalized growth

CN[C@H](CC(=O)O)C(=O)O
inactive: locus YAL013W, strain DEP1, active compounds read low 0.983 | locus YAL021C, strain ccr4, active compounds read low 0.988 | locus YAL026C, strain drs2, active compounds read low 1.02 | locus YAL030W, strain snc1, active compounds read low 1.01 | locus YBL061C, strain skt5, active compounds read low 1.02 | locus YBR009C, strain hhf1, active compounds read low 1.01 | locus YBR021W, strain FUR4, active compounds read low 1.02 | locus YBR023C, strain chs3, active compounds read low 1.03 | locus YBR171W, strain sec66, active compounds read low 1.01 | locus YBR229C, strain ROT2, active compounds read low 0.998 | locus YBR231C, strain swc5, active compounds read low 1.02 | locus YBR279W, strain paf1, active compounds read low 1.01 | locus YCL011C, strain gbp2, active compounds read low 1.03 | locus YCL016C, strain dcc1, active compounds read low 1.02 | locus YCL029C, strain bik1, active compounds read low 0.985 | locus YCL061C, strain MRC1, active compounds read low 1 | locus YCL069W, strain vba3, active compounds read low 1.01 | locus YCR088W, strain abp1, active compounds read low 1.02 | locus YDL005C, strain med2, active compounds read low 1.03 | locus YDL035C, strain GPR1, active compounds read low 0.989 | locus YDL040C, strain nat1, active compounds read low 1.02 | locus YDL074C, strain BRE1, active compounds read low 1.04 | locus YDL101C, strain DUN1, active compounds read low 0.995 | locus YDL134C, strain PPH21, active compounds read low 0.987 | locus YDL185W, strain tfp1, active compounds read low 0.968 | locus YDL192W, strain arf1, active compounds read low 0.967 | locus YDR001C, strain nth1, active compounds read low 1.03 | locus YDR069C, strain doa4, active compounds read low 1.02 | locus YDR101C, strain arx1, active compounds read low 1.03 | locus YDR137W, strain rgp1, active compounds read low 0.967 | locus YDR159W, strain sac3, active compounds read low 1.03 | locus YDR162C, strain NBP2, active compounds read low 0.964 | locus YDR195W, strain ref2 1.05 | locus YDR297W, strain sur2, active compounds read low 1.02 | locus YDR318W, strain mcm21, active compounds read low 0.98 | locus YDR334W, strain swr1, active compounds read low 1.01 | locus YDR335W, strain msn5, active compounds read low 1.01 | locus YDR388W, active compounds read low 0.972 | locus YDR392W, strain spt3, active compounds read low 0.969 | locus YDR502C, strain sam2, active compounds read low 0.989 | locus YEL003W, strain gim4, active compounds read low 1.01 | locus YEL037C, strain rad23, active compounds read low 1.02 | locus YEL061C, strain CIN8 (second series), active compounds read low 1.03 | locus YEL061C, strain CIN8, active compounds read low 0.994 | locus YER015W, strain faa2, active compounds read low 1.02 | locus YER016W, strain bim1, active compounds read low 1.02 | locus YER110C, active compounds read low 0.945 | locus YER111C, strain swi4, active compounds read low 1.02 | locus YER155C, strain BEM2 (second series), active compounds read low 1.06 | locus YER155C, strain BEM2, active compounds read low 1 | locus YER167W, strain BCK2, active compounds read low 0.998 | locus YFR010W, strain ubp6, active compounds read low 1.03 | locus YGL078C, strain dbp3, active compounds read low 0.975 | locus YGL086W, strain mad1, active compounds read low 1.02 | locus YGL167C, strain pmr1, active compounds read low 1.01 | locus YGL173C, strain kem1, active compounds read low 1.01 | locus YGL227W, strain vid30, active compounds read low 1.03 | locus YGL240W, strain doc1, active compounds read low 1.04 | locus YGL248W, strain PDE1, active compounds read low 0.996 | locus YGL253W, strain hxk2, active compounds read low 1.02 | locus YGR135W, strain pre9, active compounds read low 0.923 | locus YGR252W, strain gcn5, active compounds read low 0.979 | locus YHR013C, strain ard1, active compounds read low 1.04 | locus YHR027C, strain rpn1, active compounds read low 1.02 | locus YHR030C, strain SLT2, active compounds read low 0.991 and 1.03 | locus YHR079C, strain IRE1 (second series), active compounds read low 0.992 | locus YHR079C, strain IRE1, active compounds read low 1.04 | locus YHR094C, strain hxt1, active compounds read low 0.981 | locus YHR129C, strain ARP1, active compounds read low 0.995 | locus YHR142W, strain chs7, active compounds read low 1.03 | locus YHR200W, strain rpn10, active compounds read low 0.98 | locus YIL066C, strain RNR3, active compounds read low 1 | locus YIL073C, strain SPO22, active compounds read low 0.913 | locus YIL125W, strain kgd1, active compounds read low 1 | locus YIR030C, strain dcg1, active compounds read low 0.983 | locus YJL092W, strain hpr5, active compounds read low 1.01 | locus YJL095W, strain BCK1 (second series), active compounds read low 1.02 | locus YJL095W, strain BCK1, active compounds read low 1.01 and 1.06 | locus YJL115W, strain asf1, active compounds read low 1.03 | locus YJL129C, strain trk1, active compounds read low 1.09 | locus YJL134W, strain LCB3, active compounds read low 0.993 | locus YJL154C, strain vps35, active compounds read low 1.02 | locus YJL164C, strain tpk1, active compounds read low 0.998 | locus YJL166W, strain qcr8, active compounds read low 1.03 | locus YJL168C, strain set2, active compounds read low 0.98 | locus YJL187C, strain SWE1 (second series), active compounds read low 1 | locus YJL187C, strain SWE1, active compounds read low 1.01 | locus YJR043C, strain POL32, active compounds read low 1
